In PubChem BioAssay AID488969 (Vanderbilt High Throughput Screening Facility, 2010):
Whole data set: some 110,000 compounds, median “z-score” near -0.1, cut for the highest 2% near 2. What follows is part of a selection rich in the highest values, with near analogues and random picks from the rest. Calls of active or inactive are those of the source.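 Rule for the calls: active = z-score in the third read window above 3 or below -3; inactive = the rest.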

The molecules below were run against Metabotropic glutamate receptor 8 (Rattus norvegicus) (UniProt P70579) (assay: rat mGluR8 modulators via GIRK flux, primary screen, cell-based, thallium flux, HTS (AID 488969)). Details: HEK293 rat mGluR8, GIRK (G protein-gated inwardly rectifying potassium channel) thallium flux, FluoZin2; at 10 µM; stronger effect = higher value; submaximal glutamate (EC20) added with thallium.
Chain of Metabotropic glutamate receptor 8 (Rattus norvegicus) (P70579 whole entry, looked up): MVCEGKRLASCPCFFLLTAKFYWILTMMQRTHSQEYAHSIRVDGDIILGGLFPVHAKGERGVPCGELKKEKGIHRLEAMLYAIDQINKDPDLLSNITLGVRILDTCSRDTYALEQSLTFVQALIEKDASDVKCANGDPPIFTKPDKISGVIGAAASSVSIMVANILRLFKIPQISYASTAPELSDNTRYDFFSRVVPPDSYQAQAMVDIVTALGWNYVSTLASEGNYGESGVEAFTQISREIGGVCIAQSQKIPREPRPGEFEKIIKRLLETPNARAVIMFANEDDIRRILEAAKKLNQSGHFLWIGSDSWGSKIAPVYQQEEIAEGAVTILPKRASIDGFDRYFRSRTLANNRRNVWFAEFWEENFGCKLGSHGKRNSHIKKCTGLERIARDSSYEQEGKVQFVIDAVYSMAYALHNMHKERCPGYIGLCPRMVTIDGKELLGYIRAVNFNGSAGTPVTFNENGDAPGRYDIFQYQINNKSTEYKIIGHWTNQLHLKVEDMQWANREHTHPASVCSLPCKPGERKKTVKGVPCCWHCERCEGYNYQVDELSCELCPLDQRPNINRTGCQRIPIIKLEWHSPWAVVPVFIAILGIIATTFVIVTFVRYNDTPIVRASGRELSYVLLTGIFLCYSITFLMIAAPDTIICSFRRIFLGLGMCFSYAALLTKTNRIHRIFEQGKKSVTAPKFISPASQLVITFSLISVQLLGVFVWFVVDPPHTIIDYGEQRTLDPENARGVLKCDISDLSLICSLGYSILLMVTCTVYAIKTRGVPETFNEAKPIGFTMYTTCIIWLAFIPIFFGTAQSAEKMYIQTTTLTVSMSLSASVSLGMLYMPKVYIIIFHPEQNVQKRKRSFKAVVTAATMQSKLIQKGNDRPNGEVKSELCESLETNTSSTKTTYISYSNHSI

Compound | z-score
Cc1nn(CC(=O)Nc2cccc(S(N)(=O)=O)c2)c(C)c1[N+](=O)[O-] | -0.212
c1ccc(COc2ccc(OCCCN3CCCCC3)cc2)cc1 | 2.89
O=C(NCCCN1CCCC1=O)c1ccccc1NS(=O)(=O)c1ccc(Br)cc1 | -0.938
COc1ccc(CCNC(=O)c2cc(-c3ccccc3)on2)cc1OC | 0.914
CC1CCN(c2ccc(NC(=S)NC(=O)c3ccco3)cc2)CC1 | 4.93 (active)
COc1cccc(NC(=O)CCCn2c(=S)[nH]c3ccccc3c2=O)c1 | 3.39 (active)
Cc1nc(SCC(=O)Nc2cc(C)on2)c2c3c(sc2n1)CCCC3 | 2.03
CCc1ccc(OCC(=O)N/N=C/c2ccc(OS(=O)(=O)c3ccc(C)cc3)c(OC)c2)cc1 | -0.212
CC(C)=C1C2CCC1C1C(=O)N(NC(=O)COc3ccc(Cl)c(C)c3)C(=O)C21 (configuration not stated) | -0.481
CCn1c(-c2csc(-c3ccc(Cl)cc3)n2)n[nH]c1=S | 1.31
COc1ccc(CNC(=O)CCc2c(C)nc3ncnn3c2C)cc1 | 0.418
COc1ccc(C(=O)/C=C/c2cn(CC(O)CN3CCOCC3)c3ccccc23)cc1 (configuration not stated) | -0.177
c1ccc(Cn2c(Sc3nnnn3-c3ccccc3)nnc2-c2ccccc2)cc1 | 0.223
Cc1cccc(NC(=S)NC(C)CCc2ccccc2)c1 (configuration not stated) | 0.2
O=C(CSc1c[nH]c2ccccc12)NCC1CCCO1 (configuration not stated) | -0.0605
O=C(Nc1cccc(-c2nc3ccccc3s2)c1)c1cc(-n2cnnc2)ccc1Cl | -0.00826
COCCN(C(=O)COc1ccccc1)c1nnc(-c2cccnc2)s1 | -0.132
COc1ccc2nc(N=Nc3ccc(N(C)C)cc3)sc2c1 | 0.141
COc1ccc(CNC(=O)CN(c2cc(C)cc(C)c2)S(=O)(=O)c2c(C)noc2C)cc1 | -0.0907

Compound | z-score
CCn1c(-c2cc3ccccc3cc2O)n[nH]c1=S | 2.62
O=C(CCSc1nc(-c2ccc3c(c2)OCO3)cc(C(F)(F)F)n1)NCc1ccco1 | 0.587
O=c1c2ccccc2sc2ccc(Cl)cc12 | -0.316
S=c1[nH]nc(-c2ccc3ccccc3n2)n1-c1cc(Cl)cc(Cl)c1 | 2.18
CCCCOC(=O)Nc1ccc(C(=O)OCCC)cc1 | 3.09 (active)
Cc1ccc2nsnc2c1NC(=S)NC(=O)c1ccco1 | 6.75 (active)
CCc1cccc(NC(=O)NC2CCCCC2)c1 | 4.38 (active)
O=C(NCc1ccccn1)C1CCN(Cc2cnn(-c3ccccc3)c2-n2cccc2)CC1 | -0.0285
O=C(NCC(=O)N(Cc1cccs1)C(C(=O)NC1CCCC1)c1ccco1)c1cccs1 (configuration not stated) | 0.741
O=C(Nc1cccnc1)Nc1ccccc1Cl | 0.0762
C=CCn1cc(/C=N/NC(=O)COc2cccc3cccnc23)c2ccccc21 | -0.515
Nc1nnnn1/N=C/c1ccccc1OCc1ccccc1 | -0.208
NC(=O)C1CCN(C(=O)COc2ccc3ccccc3c2)CC1 | 0.115
Cc1occc1C(=O)OCC(=O)Nc1ccc(F)cc1 | 0.794
CC(=O)c1cccc(NC(=S)NC(=O)c2ccc(Cl)cc2)c1 | -0.258
COCCn1c(SCc2nc3sc(C(=O)OC)c(C)c3c(=O)[nH]2)nc2ccccc21 | 0.877
C=CCN(CC=C)C(=S)NC(=O)c1ccc([N+](=O)[O-])cc1 | 4.84 (active)
FC(F)(F)COc1nc(N2CCCCC2)nc(N2CCNCC2)n1 | 2.6
N=C1S/C(=C\c2cn[nH]c2-c2ccc(F)cc2)C(=O)N1c1ccccc1F | 0.348

Compound | z-score
CCCCN(CCCNC(=O)C1CCN(S(=O)(=O)N2CCOCC2)CC1)c1ccccc1 | -1.17
CCOc1ccccc1Nc1nnc(C)c(=O)[nH]1 | -0.155
C=CCC(NCc1ccco1)c1ccc(OC)cc1OC (configuration not stated) | -0.246
N#CC1=C(SCC(=O)NCc2ccccc2)NC(=O)CC1c1ccco1 (configuration not stated) | 1.77
COc1ccc(Cn2c(-c3ccco3)nc3oc4ccccc4c(=O)c3c2=O)cc1 | 0.403
Cc1ccc2nc(SCC(=O)NC3CCCc4ccccc43)[nH]c2c1 (configuration not stated) | 0.164
CCn1c(N2CCN(C(=S)NCC(C)C)CC2)nc2ccccc21 | -0.148
Cc1ccc(C(C#N)c2ccc3c(C(F)(F)F)cc(C(F)(F)F)nc3n2)cc1 (configuration not stated) | 1.26
O=[N+]([O-])c1ccccc1N/N=C/c1cc2ccccc2nc1Cl | -0.459
Cc1ccc(NC(=S)N2CCN(Cc3ccc4c(c3)OCO4)CC2)c(C)c1 | -0.407
O=S(=O)(c1ccc(N2CCC(c3ccc(Cl)cc3)=N2)cc1)N(CCO)CCO | -0.748
O=C(N/N=C/c1ccc2c(c1)OCO2)C1COc2ccccc2O1 (configuration not stated) | 0.435
CN1CCN(C(=S)NC(=O)/C=C/c2ccccc2)CC1 | 0.401
CC(C)C(=O)Nc1nnc(-c2ccccc2)o1 | 0.162
COc1ccc2c(c1)c1nc3ccccc3nc1n2CC(=O)OC(C)C | 0.485
CC1CCN(C(=S)Nc2ccc(SC(F)F)cc2)CC1 | 0.000321
Cn1c(-c2cc3c(C(F)(F)F)nn(C)c3s2)n[nH]c1=S | -0.114
CCCCn1ccnc1C(=O)c1cc(S(=O)(=O)N2CCOCC2)ccc1C | -0.0858
O=C(CSc1nc(-c2ccco2)cc(C(F)(F)F)n1)N1CCN(c2ccc(Cl)cc2)CC1 | -0.455
